Compounds without any hit were thinned out: in the full panel of roughly 83,000, 20% have a hit.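 Plates (96-well) were seeded with cells, treated with compound at one concentration, and incubated for 48 hours before percent growth was determined.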 Values without a mark were called inactive. Activity calls are given as the source filed them. The calls were made as follows: active = growth percent below 10; inactive = the rest.

Some test systems named below: SR leukemia; RPMI-8226 leukemia; OVCAR-8 ovarian; OVCAR-5 ovarian; OVCAR-4 ovarian; SK-OV-3 ovarian; IGROV1 ovarian; OVCAR-3 ovarian; HS 578T breast; NCI/ADR-RES ovarian; T-47D breast; BT-549 breast; MDA-MB-435 melanoma; SW-620 colon; MCF7 breast; HCT-116 colon; HCC-2998 colon; KM12 colon.
Experiment in all cases: NCI-60 one-dose screen, 48 h (100 = growth as untreated, 0 = no growth, -100 = all killed)
Conditions in all cases: 10 µM unless noted

Consider `CCCN1C=C/C(=C\C(=O)n2ccc3ccccc32)c2ccccc21`, for which the growth in the experiment on SR leukemia is 55.9%; with RPMI-8226 leukemia, 69.3%; in the experiment on OVCAR-8 ovarian, 95.6%; in the experiment on OVCAR-5 ovarian it was 87.8%; in the experiment on OVCAR-4 ovarian, 49.9%; with SK-OV-3 ovarian, 70.2%. Also, the growth with IGROV1 ovarian is 59.1%; in the experiment on OVCAR-3 ovarian it was 87.3%; in the experiment on HS 578T breast, 101%; with NCI/ADR-RES ovarian, 88.7%; in the experiment on T-47D breast it was 46.6%; in the experiment with BT-549 breast it was 103%. In addition, the growth is 93% in the experiment on MDA-MB-435 melanoma; 86.6% in the experiment on SW-620 colon; 64.5% in the experiment on MCF7 breast; 69% with HCT-116 colon; 104% in the experiment on HCC-2998 colon; 84.8% in the experiment with KM12 colon.

For the compound `C[C@]12CC[C@H]3[C@@H](CC=C4C[C@@H](O)CC[C@@]43C)[C@@H]1CC[C@@H]2[C@](C)(O)CCc1cccnc1`, the growth in the experiment on SR leukemia was 32.3%; in the experiment on RPMI-8226 leukemia, 33.1%; in the experiment with OVCAR-8 ovarian, 62%; in the experiment on OVCAR-5 ovarian, 113%; in the experiment on OVCAR-4 ovarian, 21.9%; with SK-OV-3 ovarian, 82.8%. The growth in the experiment with IGROV1 ovarian is 81.3%; with OVCAR-3 ovarian it was 65.7%; with HS 578T breast, 56%; with NCI/ADR-RES ovarian, 65.9%; in the experiment on T-47D breast, 36.3%; with BT-549 breast, 47.7%. Also, the growth in the experiment with MDA-MB-435 melanoma was 64%; with SW-620 colon it was 83.1%; in the experiment with MCF7 breast it was 35.2%; with HCT-116 colon, 51.9%; in the experiment on HCC-2998 colon it was 86.7%; in the experiment with KM12 colon, 70.2%.

As for `O=C(CCCCCCNC(=O)C(O)(O)C(F)(F)F)Nc1ccc(Cl)cc1`, the growth in the experiment with SR leukemia is 12.1%; in the experiment with RPMI-8226 leukemia it was 20.1%; in the experiment with OVCAR-8 ovarian, 11.9%; in the experiment with OVCAR-5 ovarian it was 9.85% (active); with OVCAR-4 ovarian, 47.4%; in the experiment on SK-OV-3 ovarian it was -6.99% (active). The growth with IGROV1 ovarian is 27.8%; in the experiment on OVCAR-3 ovarian, 24.9%; in the experiment on HS 578T breast, 33.2%; in the experiment on NCI/ADR-RES ovarian it was 24.6%; in the experiment on T-47D breast, 10.5%; with BT-549 breast, 45.9%. The growth in the experiment on MDA-MB-435 melanoma is 11.6%; with SW-620 colon, 5.2% (active); in the experiment with MCF7 breast, 17.3%; in the experiment on HCT-116 colon, 3.99% (active); with HCC-2998 colon, 25.6%; in the experiment with KM12 colon, 20.6%.

In the case of `C[C@@H]1OCC2(CCN(c3cnc(C(=O)Nc4cc(F)cc5cccnc45)cn3)CC2)[C@@H]1N`, the growth was 2.82% (active) with SR leukemia; 55.5% with RPMI-8226 leukemia; 86.8% in the experiment on OVCAR-8 ovarian; 80% in the experiment with OVCAR-5 ovarian; 14.8% in the experiment on OVCAR-4 ovarian; 102% in the experiment with SK-OV-3 ovarian. The growth is 28% in the experiment on IGROV1 ovarian; 18.7% with OVCAR-3 ovarian; 66.6% in the experiment on HS 578T breast; 76.4% with NCI/ADR-RES ovarian; 37.1% in the experiment with T-47D breast; 90.1% with BT-549 breast. In addition, the growth with MDA-MB-435 melanoma was 82.9%; in the experiment on SW-620 colon, 12.5%; in the experiment with MCF7 breast, 2.1% (active); with HCT-116 colon, 15.7%; in the experiment on HCC-2998 colon, 84.3%; in the experiment with KM12 colon it was 83.7%.

Regarding `COc1ccc(Cn2cc(C#N)c(N)c2C(C)=O)cc1`, the growth in the experiment with SR leukemia was 122%; in the experiment with RPMI-8226 leukemia, 105%; in the experiment with OVCAR-8 ovarian, 111%; with OVCAR-5 ovarian, 106%; in the experiment with OVCAR-4 ovarian it was 92.9%; in the experiment on SK-OV-3 ovarian, 105%. Also, the growth was 106% in the experiment on IGROV1 ovarian; 108% with OVCAR-3 ovarian; 102% with HS 578T breast; 104% in the experiment with NCI/ADR-RES ovarian; 96.8% with T-47D breast; 114% in the experiment on BT-549 breast. In addition, the growth is 104% with MDA-MB-435 melanoma; 111% with SW-620 colon; 90.4% with MCF7 breast; 108% with HCT-116 colon; 107% in the experiment with HCC-2998 colon; 98.7% in the experiment on KM12 colon.

With `NNc1nnc2nc(Nc3ccccc3)nc(Nc3ccc(S(N)(=O)=O)cc3)n12`, the growth was 93.3% in the experiment with SR leukemia; 99.4% in the experiment on RPMI-8226 leukemia; 107% with OVCAR-8 ovarian; 103% in the experiment on OVCAR-5 ovarian; 112% in the experiment with OVCAR-4 ovarian; 113% in the experiment with SK-OV-3 ovarian. The growth was 98.3% with IGROV1 ovarian; 110% in the experiment on OVCAR-3 ovarian; 99.6% with HS 578T breast; 99.6% with NCI/ADR-RES ovarian; 109% with T-47D breast; 107% in the experiment with BT-549 breast. The growth with MDA-MB-435 melanoma was 108%; with SW-620 colon it was 104%; in the experiment with MCF7 breast, 97.8%; in the experiment on HCT-116 colon, 107%; with HCC-2998 colon, 104%; in the experiment with KM12 colon it was 103%.

As for `CC1=C(C)C(=O)C(Nc2ccc3c(c2)OCCO3)=C(Br)C1=O`, the growth with SR leukemia is 77.6%; in the experiment with RPMI-8226 leukemia it was 100%; with OVCAR-8 ovarian, 100%; with OVCAR-5 ovarian, 108%; with OVCAR-4 ovarian, 66.8%; in the experiment with SK-OV-3 ovarian it was 93.9%. Further, the growth is 102% with IGROV1 ovarian; 109% with OVCAR-3 ovarian; 97.3% with HS 578T breast; 97.3% with NCI/ADR-RES ovarian; 80.5% in the experiment with T-47D breast; 101% in the experiment with BT-549 breast. The growth in the experiment with MDA-MB-435 melanoma is 102%; with SW-620 colon, 107%; with MCF7 breast, 78.2%; in the experiment on HCT-116 colon, 90.6%; in the experiment on HCC-2998 colon, 102%; in the experiment on KM12 colon, 93.7%.

In the case of `CC(=O)Nc1cc(N2CCOCC2)c2nc(NC(=O)c3[nH]c(C)c(Cl)c3Cl)sc2c1`, the growth in the experiment with SR leukemia is 28.6%; in the experiment on RPMI-8226 leukemia it was 55%; in the experiment on OVCAR-8 ovarian, 67.1%; in the experiment with OVCAR-5 ovarian, 94.7%; in the experiment with OVCAR-4 ovarian it was -10.8% (active); in the experiment on SK-OV-3 ovarian, 95.5%. Further, the growth in the experiment on IGROV1 ovarian is 82.5%; with OVCAR-3 ovarian, 72.3%; in the experiment with HS 578T breast it was 31.3%; in the experiment on NCI/ADR-RES ovarian, 48.9%; in the experiment with T-47D breast, 46.9%; in the experiment on BT-549 breast, 74.1%. In addition, the growth in the experiment on MDA-MB-435 melanoma is 59%; with SW-620 colon, 84.4%; in the experiment with MCF7 breast, 67.1%; in the experiment on HCT-116 colon, 68.5%; in the experiment on HCC-2998 colon it was 109%; with KM12 colon, 82.4%.
